In PubChem BioAssay (NCI) one finds growth data, which are given here for eight compounds.

This is part of a sample that, as a whole, favours compounds with a hit. Of some 83,000 tested, about 20% had one in any assay.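 The endpoint reported here, percent growth, reads 100 for growth as untreated, 0 for no net growth and -100 for all cells dead.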 Unmarked numbers belong to inactive results. Active and inactive are the calls of the source. Rule for the calls: active = growth percent below 10; inactive = the rest.

Among the test systems are SR leukemia; RPMI-8226 leukemia; OVCAR-8 ovarian; OVCAR-5 ovarian; OVCAR-4 ovarian; SK-OV-3 ovarian; IGROV1 ovarian; OVCAR-3 ovarian; HS 578T breast; NCI/ADR-RES ovarian; T-47D breast; BT-549 breast; MDA-MB-435 melanoma; SW-620 colon; MCF7 breast; HCT-116 colon; HCC-2998 colon; KM12 colon.
What all share (assay): NCI-60 one-dose screen, 48 h (100 = growth as untreated, 0 = no growth, -100 = all killed)
What all share (conditions): 10 µM unless noted

As for `CC(=O)[C@H]1CC[C@]2(C)[C@@H]1CC[C@@H]1[C@@]3(C)C/C(=C/c4cccnc4)C(=O)C(C)(C)[C@@H]3CC[C@]12C`, the growth is 40.9% with SR leukemia; 8.88% (active) with RPMI-8226 leukemia; 27.1% with OVCAR-8 ovarian; 132% in the experiment with OVCAR-5 ovarian; 43.6% in the experiment with OVCAR-4 ovarian; 87.2% in the experiment on SK-OV-3 ovarian. Also, the growth was 93.4% in the experiment on IGROV1 ovarian; 47.4% in the experiment with OVCAR-3 ovarian; 94.2% with HS 578T breast; 67.2% in the experiment with NCI/ADR-RES ovarian; 13.6% in the experiment on T-47D breast; 50.6% with BT-549 breast. In addition, the growth in the experiment on MDA-MB-435 melanoma was 75.1%; with SW-620 colon it was 61.9%; in the experiment on MCF7 breast, 34.8%; with HCT-116 colon it was 33.2%; in the experiment on HCC-2998 colon, 99.9%; in the experiment with KM12 colon it was 49.1%.

Consider `COC(CCP(=O)(c1ccccc1)c1ccccc1)(C(=O)c1ccccc1)c1ccccc1` (centres undefined), for which the growth is -8.14% (active) in the experiment with SR leukemia; 4.88% (active) in the experiment on RPMI-8226 leukemia; 77% in the experiment with OVCAR-8 ovarian; 84.1% in the experiment with OVCAR-5 ovarian; 61.3% in the experiment with OVCAR-4 ovarian; 83.5% in the experiment on SK-OV-3 ovarian. The growth in the experiment with IGROV1 ovarian is -19.4% (active); with OVCAR-3 ovarian, 77.1%; in the experiment on HS 578T breast, 83.5%; with NCI/ADR-RES ovarian, 57.7%; in the experiment with T-47D breast, 47.6%; in the experiment on BT-549 breast, 60.4%. Besides, the growth was 71.4% in the experiment on MDA-MB-435 melanoma; 76% in the experiment with SW-620 colon; 35.1% with MCF7 breast; 45.5% in the experiment with HCT-116 colon; 72.7% in the experiment on HCC-2998 colon; 57.3% in the experiment on KM12 colon.

On to `COc1ccc(CNc2ccc3nc(CCC4CCCCC4)[nH]c3c2)cc1`, for which the growth was 46.8% in the experiment with SR leukemia; 40.2% with RPMI-8226 leukemia; 73.6% with OVCAR-8 ovarian; 83.4% in the experiment on OVCAR-5 ovarian; 40.1% in the experiment with OVCAR-4 ovarian; 82% in the experiment on SK-OV-3 ovarian. Besides, the growth is 61% with IGROV1 ovarian; 75.4% with OVCAR-3 ovarian; 79.7% in the experiment on HS 578T breast; 70.3% in the experiment on NCI/ADR-RES ovarian; 41% with T-47D breast; 96.7% in the experiment with BT-549 breast. Also, the growth is 80.9% in the experiment on MDA-MB-435 melanoma; 75% with SW-620 colon; 68.4% in the experiment with MCF7 breast; 50.7% in the experiment on HCT-116 colon; 30.8% with HCC-2998 colon; 79.8% in the experiment with KM12 colon.

On to `O=c1[nH]c(CN2CCN(c3ccccc3)CC2)nc2c(Br)cc(Br)cc12`, for which the growth in the experiment on SR leukemia was 3.49% (active); in the experiment with RPMI-8226 leukemia, 96.6%; with OVCAR-8 ovarian it was 104%; in the experiment with OVCAR-5 ovarian it was 95.3%; in the experiment on OVCAR-4 ovarian it was 105%; in the experiment with SK-OV-3 ovarian, 96.4%. In addition, the growth with IGROV1 ovarian is 29.4%; in the experiment on OVCAR-3 ovarian, 103%; in the experiment on HS 578T breast, 91.7%; in the experiment with NCI/ADR-RES ovarian it was 104%; in the experiment on T-47D breast, 103%; in the experiment with BT-549 breast, 123%. The growth is 108% in the experiment on MDA-MB-435 melanoma; 102% in the experiment with SW-620 colon; 110% in the experiment on MCF7 breast; 107% with HCT-116 colon; 101% with HCC-2998 colon; 105% with KM12 colon.

Take `COc1ccc(-n2c(=O)n(-c3ccc(-c4nc5ccc(F)cc5s4)cc3)c(=O)c3cccnc32)cc1`: the growth in the experiment on SR leukemia was 104%; in the experiment on RPMI-8226 leukemia, 91.6%; in the experiment on OVCAR-8 ovarian, 93.1%; in the experiment with OVCAR-5 ovarian, 108%; in the experiment on OVCAR-4 ovarian it was 104%; in the experiment with SK-OV-3 ovarian it was 86.6%. Moreover, the growth is 90.5% in the experiment with IGROV1 ovarian; 106% in the experiment on OVCAR-3 ovarian; 101% with HS 578T breast; 103% in the experiment with NCI/ADR-RES ovarian; 73.5% with T-47D breast; 99.7% in the experiment on BT-549 breast. Further, the growth in the experiment with MDA-MB-435 melanoma is 102%; in the experiment on SW-620 colon it was 106%; in the experiment on MCF7 breast it was 92.2%; in the experiment on HCT-116 colon, 91.5%; in the experiment on HCC-2998 colon, 91.4%; in the experiment with KM12 colon, 102%.

Take `O=c1n(C2OC(CO)C(O)C2O)ccc2nccn12` (centres undefined): the growth in the experiment with SR leukemia is 88.2%; with RPMI-8226 leukemia, 114%; with OVCAR-8 ovarian, 92%; in the experiment with OVCAR-5 ovarian, 115%; with OVCAR-4 ovarian, 117%; in the experiment on SK-OV-3 ovarian, 117%. Moreover, the growth in the experiment with IGROV1 ovarian is 113%; in the experiment on OVCAR-3 ovarian, 107%; with HS 578T breast, 101%; in the experiment on NCI/ADR-RES ovarian it was 113%; in the experiment on T-47D breast, 118%; with BT-549 breast, 121%. The growth is 102% with MDA-MB-435 melanoma; 94.4% in the experiment with SW-620 colon; 94.1% with MCF7 breast; 112% in the experiment with HCT-116 colon; 110% with HCC-2998 colon; 103% with KM12 colon.

As to `O=C(c1ccc(F)cc1)C1CCN(CCn2c(=O)[nH]c3ccccc3c2=O)CC1`, the growth in the experiment on SR leukemia is 99.9%; in the experiment on RPMI-8226 leukemia, 104%; with OVCAR-8 ovarian it was 103%; in the experiment with OVCAR-5 ovarian, 99.9%; with OVCAR-4 ovarian, 109%; in the experiment with SK-OV-3 ovarian, 102%. Moreover, the growth in the experiment on IGROV1 ovarian is 111%; with OVCAR-3 ovarian, 96.9%; with HS 578T breast, 108%; in the experiment with NCI/ADR-RES ovarian, 102%; with T-47D breast, 102%; in the experiment with BT-549 breast, 107%. For the same compound, the growth was 104% with MDA-MB-435 melanoma; 102% in the experiment on SW-620 colon; 97.6% in the experiment with MCF7 breast; 110% with HCT-116 colon; 105% in the experiment on HCC-2998 colon; 104% with KM12 colon.

For the compound `Clc1nc(N2CCC[N+]3(CC2)CC[N+]2(CCCNCC2)CC3)nc(N2CCC[N+]3(CC2)CC[N+]2(CCCNCC2)CC3)n1` (centres undefined), the growth is 90.4% in the experiment with SR leukemia; 99.8% in the experiment on RPMI-8226 leukemia; 86% in the experiment with OVCAR-8 ovarian; 113% in the experiment on OVCAR-5 ovarian; 98.4% in the experiment on OVCAR-4 ovarian; 76.2% in the experiment with SK-OV-3 ovarian. Moreover, the growth is 97.3% with IGROV1 ovarian; 92.2% with OVCAR-3 ovarian; 98.3% with HS 578T breast; 92.6% in the experiment on NCI/ADR-RES ovarian; 95% with T-47D breast; 95.1% in the experiment on BT-549 breast. In addition, the growth is 90% in the experiment with MDA-MB-435 melanoma; 98.2% in the experiment on SW-620 colon; 91.3% with MCF7 breast; 87% in the experiment on HCT-116 colon; 97.9% with HCC-2998 colon; 94.4% with KM12 colon.
